Among the data in PubChem BioAssay (EPA / NIEHS) are AC50 and outcome values, retold here.

Assay [1] is described as follows: ACEA_AR_agonist_AUC_viability: ACEA Biosciences xCELLigence Real-Time Cell Analysis on Androgen Receptor Agonism for Viability (AID 2283775).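 On AC50: viability read 80 hours after compound addition.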 In outline: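 Viability endpoint from xCELLigence impedance in 22Rv1 prostate cells at 80 h. Eight-point series, 100 uM maximum final.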
The nature of assay [2]: ACEA_AR_antagonist_AUC_viability: ACEA Biosciences xCELLigence Real-Time Cell Analysis on Androgen Receptor Antagonism for Viability (AID 2283776).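 Further: 22Rv1 human prostate cancer cells growing on impedance electrode plates; hits lower the growth signal relative to DMSO meaning cytotoxicity.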 In outline: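 Impedance read-out (RT-CES): area under growth curve at 80 h post-dose, loss of signal scored vs DMSO baseline. 22Rv1 cells; 8-pt 1:4 series, top 100 uM final, ≤0.5% DMSO; biological duplicate.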
Assay [3] can be described thus: ACEA_ER_AUC_viability: ACEA Biosciences xCELLigence Real-Time Cell Analysis on Estrogen Receptor Agonism for Viability (AID 2283782).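 Further: hit means loss of impedance signal meaning reduced cell growth or viability.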 Summed up: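 Continuous-exposure impedance cell analysis uses T-47D cells in charcoal-stripped serum, eight 1:4 dilutions topping at 100 uM final, biological duplicate. Area under the growth curve at 80 h is fitted against DMSO baseline.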

A short description of assay [4]: STM_H9_NormalizedViability: Cytotoxicity Assessment at 120 hours in the Stemina devTOX quickPredict H9 human embryonic stem cell (hESC)-based Assay (AID 2283784). Summed up: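 CellTiter-Fluor RFU, background-subtracted, expressed relative to 0.1% DMSO neutral control by plate. Pluripotent H9 cells; treatment with daily re-dosing. Plates carried 1uM methotrexate (positive) and 5 nM methotrexate (negative) references.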

For assay [5], the target named is AR (gene 367) (UniProt P10275). Kind of assay: ACEA_AR_antagonist_80hr: ACEA Biosciences xCELLigence Real-Time Cell Analysis on Androgen Receptor Antagonism for Proliferation (AID 2283787).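 Further: 22Rv1 human prostate cancer cells with growth followed by electrical impedance; hits lower the impedance growth signal relative to DMSO.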 Summed up: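 Using 22Rv1 cells held in assay medium, we dosed compounds (100 uM maximum final, 1:4 serial, eight points, 0.5% DMSO at top) and recorded cell-electrode impedance; the 80 hr timepoint was analyzed against DMSO.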
Chain of AR (gene 367) (P10275 whole entry, looked up): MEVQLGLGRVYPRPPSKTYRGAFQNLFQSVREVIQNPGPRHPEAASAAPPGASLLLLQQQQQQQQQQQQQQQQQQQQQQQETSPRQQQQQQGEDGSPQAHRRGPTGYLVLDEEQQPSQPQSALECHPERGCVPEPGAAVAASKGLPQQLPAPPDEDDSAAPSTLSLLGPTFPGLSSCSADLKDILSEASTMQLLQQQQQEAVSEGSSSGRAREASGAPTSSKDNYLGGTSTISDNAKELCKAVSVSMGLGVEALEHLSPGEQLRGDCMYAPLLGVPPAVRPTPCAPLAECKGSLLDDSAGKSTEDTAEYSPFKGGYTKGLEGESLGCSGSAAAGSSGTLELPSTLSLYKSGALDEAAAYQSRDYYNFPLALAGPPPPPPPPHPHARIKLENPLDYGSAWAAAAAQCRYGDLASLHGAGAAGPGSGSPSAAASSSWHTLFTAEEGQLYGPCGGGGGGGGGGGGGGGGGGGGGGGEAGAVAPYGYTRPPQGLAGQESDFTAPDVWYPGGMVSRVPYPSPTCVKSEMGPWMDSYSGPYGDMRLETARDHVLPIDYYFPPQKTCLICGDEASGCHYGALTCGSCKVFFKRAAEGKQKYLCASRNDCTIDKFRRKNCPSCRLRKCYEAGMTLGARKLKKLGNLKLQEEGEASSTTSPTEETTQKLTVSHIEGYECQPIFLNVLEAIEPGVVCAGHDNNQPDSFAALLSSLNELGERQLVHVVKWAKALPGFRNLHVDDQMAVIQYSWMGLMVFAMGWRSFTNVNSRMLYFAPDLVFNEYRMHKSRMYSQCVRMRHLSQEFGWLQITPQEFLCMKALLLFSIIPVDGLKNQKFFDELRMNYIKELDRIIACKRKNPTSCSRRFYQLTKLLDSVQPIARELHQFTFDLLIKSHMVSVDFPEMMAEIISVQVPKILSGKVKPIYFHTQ

The subject of assay [6] is frog Estrogen Receptor (ESR1), gene 398734. Kind of assay: ATG_frER1_XSP1: Attagene TRANS-FACTORIAL Multi-Species (XSP1) HepG2 Assay for frog Estrogen Receptor (ESR1) (AID 2283777). In outline: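 After transient transfection and 24 h compound treatment, total RNA from HepG2 cells was reverse-transcribed, amplified, FAM-labeled and resolved by capillary electrophoresis. Signal increases were fitted against DMSO controls.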

Assay [7] has as its system zebrafish Estrogen Receptor (ESR2A), gene 317734. Kind of assay: ATG_zfER2a_XSP1: Attagene TRANS-FACTORIAL Multi-Species (XSP1) HepG2 Assay for zebrafish Estrogen Receptor (ESR2A) (AID 2283778). In outline:
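Gain-of-signal reporter transcription readout from GAL4-UAS units in transiently transfected HepG2 cells, 24 h exposure, 3 nM 6-alpha-fluorotestosterone co-present. Detection by RT-PCR with capillary electrophoresis fluorescence.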

The target in assay [8] is chicken Estrogen Receptor (ESR1), ESR1 (gene 396099) (UniProt P06212). As to the kind of experiment: ATG_chERa_XSP1: Attagene TRANS-FACTORIAL Multi-Species (XSP1) HepG2 Assay for chicken Estrogen Receptor (ESR1) (AID 2283779). Summed up: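 Gain-of-signal reporter transcription, relative to DMSO, was scored in transiently transfected HepG2 cells after a 24 h dose. Fluorescence intensity of amplified, digested reporter cDNA fragments served as the endpoint.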
Chain of chicken Estrogen Receptor (ESR1), ESR1 (gene 396099) (P06212 whole entry, looked up, the tested form may be a part): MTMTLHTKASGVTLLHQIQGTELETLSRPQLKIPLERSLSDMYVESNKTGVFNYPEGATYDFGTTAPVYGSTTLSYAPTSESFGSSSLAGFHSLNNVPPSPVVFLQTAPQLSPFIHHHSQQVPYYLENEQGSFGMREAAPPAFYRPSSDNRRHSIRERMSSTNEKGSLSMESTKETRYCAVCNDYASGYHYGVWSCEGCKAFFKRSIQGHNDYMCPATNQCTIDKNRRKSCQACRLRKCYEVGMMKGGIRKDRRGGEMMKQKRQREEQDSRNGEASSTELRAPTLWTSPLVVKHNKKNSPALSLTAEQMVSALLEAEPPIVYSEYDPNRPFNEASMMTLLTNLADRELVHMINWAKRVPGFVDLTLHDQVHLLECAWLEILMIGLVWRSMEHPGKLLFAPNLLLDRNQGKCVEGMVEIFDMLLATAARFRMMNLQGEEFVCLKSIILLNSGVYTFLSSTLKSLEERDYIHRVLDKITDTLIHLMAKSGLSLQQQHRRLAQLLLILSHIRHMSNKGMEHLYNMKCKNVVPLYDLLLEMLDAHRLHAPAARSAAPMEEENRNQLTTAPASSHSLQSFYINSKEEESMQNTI

In assay [9] the target is Estrogen receptor (Homo sapiens) (UniProt P03372). As to the kind of experiment: ATG_hERa_XSP1: Attagene TRANS-FACTORIAL Multi-Species (XSP1) HepG2 Assay for human Estrogen Receptor (ESR1) (AID 2283780). Summed up: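 Reporter transcripts from multiplexed GAL4-UAS units driven by NR-Gal4 chimeras in transiently transfected HepG2 were measured by RT-PCR with capillary electrophoresis 24 h post-dose, with 3 nM 6-alpha-fluorotestosterone present; gain-of-signal relative to DMSO.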
Chain of Estrogen receptor (Homo sapiens) (P03372 whole entry, looked up, the tested form may be a part): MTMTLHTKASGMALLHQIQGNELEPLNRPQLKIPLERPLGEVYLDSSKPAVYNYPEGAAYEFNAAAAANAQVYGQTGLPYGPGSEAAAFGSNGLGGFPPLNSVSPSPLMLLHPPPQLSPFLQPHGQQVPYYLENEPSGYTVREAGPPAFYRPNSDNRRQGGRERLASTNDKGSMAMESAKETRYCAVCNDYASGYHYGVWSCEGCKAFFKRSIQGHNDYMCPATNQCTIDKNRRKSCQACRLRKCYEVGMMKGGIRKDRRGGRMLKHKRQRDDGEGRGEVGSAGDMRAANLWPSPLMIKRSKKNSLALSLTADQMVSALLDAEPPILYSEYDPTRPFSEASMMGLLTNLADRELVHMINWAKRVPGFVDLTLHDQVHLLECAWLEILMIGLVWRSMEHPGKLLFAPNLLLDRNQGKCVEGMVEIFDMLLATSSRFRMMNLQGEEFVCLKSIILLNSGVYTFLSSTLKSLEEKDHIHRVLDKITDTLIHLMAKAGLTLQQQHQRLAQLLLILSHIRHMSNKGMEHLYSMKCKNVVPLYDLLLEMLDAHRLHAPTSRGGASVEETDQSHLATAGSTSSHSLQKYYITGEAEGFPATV

Assay [10] deals with turtle Estrogen Receptor (ESR1), gene 101933533. As to the kind of experiment: ATG_trERa_XSP1: Attagene TRANS-FACTORIAL Multi-Species (XSP1) HepG2 Assay for turtle Estrogen Receptor (ESR1) (AID 2283781). In outline: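 Cell-based chimeric NR-Gal4 transactivation; HepG2; 24 h dosing; mRNA reporter detected by RT-PCR and capillary electrophoresis fluorescence.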
The target of assay [11] is Estrogen receptor beta (Homo sapiens) (UniProt Q92731). Kind of assay: ATG_hERb_XSP1: Attagene TRANS-FACTORIAL Multi-Species (XSP1) HepG2 Assay for human Estrogen Receptor (ESR2) (AID 2283788). Summed up: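 Multiplexed trans-activation in transfected HepG2: ERβ-Gal4 reporter transcripts after 24 h treatment, detected by RT-PCR plus capillary electrophoresis.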
Chain of Estrogen receptor beta (Homo sapiens) (Q92731 whole entry, looked up, the tested form may be a part): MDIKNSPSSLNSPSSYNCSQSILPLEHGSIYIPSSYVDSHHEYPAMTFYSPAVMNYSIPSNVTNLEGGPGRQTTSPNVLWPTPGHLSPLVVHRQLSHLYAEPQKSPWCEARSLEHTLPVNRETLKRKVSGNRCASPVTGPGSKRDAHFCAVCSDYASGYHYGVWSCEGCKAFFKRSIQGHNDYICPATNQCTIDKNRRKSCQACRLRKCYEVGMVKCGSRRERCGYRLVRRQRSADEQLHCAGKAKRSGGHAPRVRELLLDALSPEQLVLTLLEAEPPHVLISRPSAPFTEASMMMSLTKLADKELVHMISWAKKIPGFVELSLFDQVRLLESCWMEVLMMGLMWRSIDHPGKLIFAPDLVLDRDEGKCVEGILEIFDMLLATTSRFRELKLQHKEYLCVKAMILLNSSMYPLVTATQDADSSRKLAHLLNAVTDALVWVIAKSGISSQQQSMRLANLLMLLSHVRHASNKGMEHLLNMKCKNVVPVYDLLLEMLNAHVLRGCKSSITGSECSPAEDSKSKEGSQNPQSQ
A short description of assay [12]: ATG_M_06_XSP1: Attagene TRANS-FACTORIAL Multi-Species (XSP1) HepG2 Assay for M06 Transcription Factor (Internal Marker) (AID 2283790). Summed up:
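This background-control readout tracks M06 reporter mRNA, measured by RT-PCR and capillary electrophoresis. HepG2 cells transiently carrying the GAL4-UAS reporter panel were dosed for 24 h with 3 nM 6-alpha-fluorotestosterone added for partial AR stimulation; increases were scored relative to DMSO.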

Assay [13] can be described thus: ATG_M_61_XSP1: Attagene TRANS-FACTORIAL Multi-Species (XSP1) HepG2 Assay for M61 Transcription Factor (Internal Marker) (AID 2283797). Summed up:
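Background-control readout: reporter transcripts measured by RT-PCR and capillary electrophoresis 24 h after dosing transiently transfected HepG2 multi-reporter cells, with 3 nM 6-alpha-fluorotestosterone present. Fitted in the positive direction relative to DMSO.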

Assay [14] concerns the target Peroxisome proliferator-activated receptor gamma (Homo sapiens) (UniProt P37231). As to the kind of experiment: ATG_hPPARg_XSP1: Attagene TRANS-FACTORIAL Multi-Species (XSP1) HepG2 Assay for human Peroxisome Proliferator-activated Receptor gamma (PPARg) (AID 2283800). In outline:
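Reporter mRNA induction, measured by RT-PCR with capillary electrophoresis 24 h after dosing, scored as gain over DMSO. Transfected HepG2 cells express exogenous NR-Gal4 chimeras driving GAL4-UAS reporters; medium includes 3 nM 6-alpha-fluorotestosterone.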

The test system of assay [15] is zebrafish Peroxisome Proliferator-activated Receptor gamma (PPARg), gene 557037. Kind of assay: ATG_zfPPARg_XSP1: Attagene TRANS-FACTORIAL Multi-Species (XSP1) HepG2 Assay for zebrafish Peroxisome Proliferator-activated Receptor gamma (PPARg) (AID 2283801). In outline: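 Trans-activation readout of chimeric zebrafish PPARg–GAL4 in transiently transfected human HepG2 cells, 24 h chemical exposure (medium includes 3 nM 6-alpha-fluorotestosterone). Reporter transcripts measured by RT-PCR and capillary electrophoresis, fitted as gain over DMSO.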

The target of assay [16] is mouse Peroxisome Proliferator-activated Receptor gamma (PPARg), Pparg (gene 19016) (UniProt P37238). Kind of assay: ATG_mPPARg_XSP1: Attagene TRANS-FACTORIAL Multi-Species (XSP1) HepG2 Assay for mouse Peroxisome Proliferator-activated Receptor gamma (PPARg) (AID 2283802). Summed up:
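Readout is reporter mRNA induction, measured by RT-PCR with 6-FAM labelling, HpaI digestion and capillary electrophoresis, 24 h post-dose relative to DMSO. Transient multi-reporter transfection of human HepG2 with mouse PPARg–GAL4 fusion; 3 nM 6-alpha-fluorotestosterone included.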

For assay [17], the target named is GAL4 Transcription Factor (Internal Marker), GAL4 (gene 855828) (UniProt P04386). Kind of assay: ATG_GAL4_XSP1: Attagene TRANS-FACTORIAL Multi-Species (XSP1) HepG2 Assay for GAL4 Transcription Factor (Internal Marker) (AID 2283789). In outline:
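This background-control endpoint measures GAL4-driven reporter mRNA via RT-PCR and capillary electrophoresis of labelled fragments. Transiently transfected HepG2 cells were treated 24 h, with 3 nM 6-alpha-fluorotestosterone included, and gain-of-signal was fitted against DMSO.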

Assay [18] in a line: ATG_M_19_XSP1: Attagene TRANS-FACTORIAL Multi-Species (XSP1) HepG2 Assay for M19 Transcription Factor (Internal Marker) (AID 2283798). In outline:
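Readout is reporter mRNA induction quantified via RT-PCR, 6-FAM labeling, HpaI digestion and capillary electrophoresis, fitted in the positive direction versus DMSO baseline. Transfected HepG2 cells exposed 24 h, medium including 3 nM 6-alpha-fluorotestosterone.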

A short description of assay [19]: ATG_M_32_XSP1: Attagene TRANS-FACTORIAL Multi-Species (XSP1) HepG2 Assay for M32 Transcription Factor (Internal Marker) (AID 2283799). Summed up:
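Reporter transcripts from the M32 internal-control unit measured by RT-PCR, FAM labelling, HpaI digestion and capillary electrophoresis after 24 h compound exposure of transfected HepG2, 3 nM 6-alpha-fluorotestosterone included; DMSO baseline, positive-direction fit.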

Values joined by “and” are separate entries in the source; they are usually repeats but may differ in a detail not shown here. Equal values may be shown once. Inconclusive results are not listed. Active and inactive are the calls of the source. How the source made its calls: active means hit-call score of the fitted dose curve at least 0.9, where 1 is the maximum; inconclusive means response in the unintended direction; inactive means score below 0.9.

Chain of mouse Peroxisome Proliferator-activated Receptor gamma (PPARg), Pparg (gene 19016) (P37238 whole entry, looked up, the tested form may be a part): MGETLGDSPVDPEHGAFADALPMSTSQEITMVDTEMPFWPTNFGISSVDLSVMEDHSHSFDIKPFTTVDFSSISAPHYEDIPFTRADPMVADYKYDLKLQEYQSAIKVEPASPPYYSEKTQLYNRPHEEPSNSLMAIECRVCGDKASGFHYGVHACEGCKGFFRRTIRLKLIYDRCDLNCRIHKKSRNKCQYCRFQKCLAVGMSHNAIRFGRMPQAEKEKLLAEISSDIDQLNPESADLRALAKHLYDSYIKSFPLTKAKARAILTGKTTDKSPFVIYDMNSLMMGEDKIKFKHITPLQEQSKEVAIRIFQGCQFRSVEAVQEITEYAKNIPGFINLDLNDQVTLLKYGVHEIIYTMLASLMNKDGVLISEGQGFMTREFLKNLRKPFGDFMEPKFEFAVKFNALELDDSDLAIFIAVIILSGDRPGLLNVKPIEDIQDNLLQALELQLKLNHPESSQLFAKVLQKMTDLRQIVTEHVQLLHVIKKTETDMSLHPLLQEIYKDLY
Chain of Peroxisome proliferator-activated receptor gamma (Homo sapiens) (P37231 whole entry, looked up, the tested form may be a part): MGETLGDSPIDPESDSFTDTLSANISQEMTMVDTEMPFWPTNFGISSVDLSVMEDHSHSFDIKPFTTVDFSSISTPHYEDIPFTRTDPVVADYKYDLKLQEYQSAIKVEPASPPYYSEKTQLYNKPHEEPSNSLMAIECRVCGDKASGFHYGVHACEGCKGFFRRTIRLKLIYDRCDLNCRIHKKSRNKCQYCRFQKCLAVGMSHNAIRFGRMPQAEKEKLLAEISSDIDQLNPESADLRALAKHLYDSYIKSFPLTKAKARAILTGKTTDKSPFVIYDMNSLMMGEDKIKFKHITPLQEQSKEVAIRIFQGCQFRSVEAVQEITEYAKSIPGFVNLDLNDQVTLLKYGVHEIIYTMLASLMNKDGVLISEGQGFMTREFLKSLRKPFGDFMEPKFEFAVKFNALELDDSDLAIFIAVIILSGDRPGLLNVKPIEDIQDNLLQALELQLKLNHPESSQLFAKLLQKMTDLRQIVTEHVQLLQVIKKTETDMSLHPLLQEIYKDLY
Chain of GAL4 Transcription Factor (Internal Marker), GAL4 (gene 855828) (P04386 whole entry, looked up, the tested form may be a part): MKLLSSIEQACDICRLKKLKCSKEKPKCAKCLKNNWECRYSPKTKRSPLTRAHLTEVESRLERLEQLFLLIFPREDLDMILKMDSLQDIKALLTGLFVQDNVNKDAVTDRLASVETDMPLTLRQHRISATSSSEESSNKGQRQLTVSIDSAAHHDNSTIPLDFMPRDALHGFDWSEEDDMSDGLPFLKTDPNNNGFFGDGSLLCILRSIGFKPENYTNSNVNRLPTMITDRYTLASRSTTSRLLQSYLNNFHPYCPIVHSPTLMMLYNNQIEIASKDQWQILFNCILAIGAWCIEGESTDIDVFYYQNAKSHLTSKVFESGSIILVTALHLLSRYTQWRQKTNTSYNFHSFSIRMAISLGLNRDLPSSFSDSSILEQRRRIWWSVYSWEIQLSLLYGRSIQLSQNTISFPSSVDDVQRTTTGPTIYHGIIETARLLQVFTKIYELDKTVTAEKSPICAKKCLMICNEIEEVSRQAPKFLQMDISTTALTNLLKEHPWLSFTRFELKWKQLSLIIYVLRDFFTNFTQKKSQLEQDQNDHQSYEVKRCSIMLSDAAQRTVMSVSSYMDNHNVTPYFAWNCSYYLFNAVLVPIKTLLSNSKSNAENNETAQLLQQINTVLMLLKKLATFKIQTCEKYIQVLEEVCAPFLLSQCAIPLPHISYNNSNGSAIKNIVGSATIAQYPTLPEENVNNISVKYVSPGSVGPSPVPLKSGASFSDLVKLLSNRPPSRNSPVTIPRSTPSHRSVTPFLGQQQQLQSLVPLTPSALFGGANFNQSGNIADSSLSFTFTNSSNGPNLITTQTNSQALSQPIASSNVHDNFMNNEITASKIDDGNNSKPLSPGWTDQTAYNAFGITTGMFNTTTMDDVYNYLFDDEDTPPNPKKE

`N#CSCSc1nc2ccccc2s1`: the AC50 is 19.4 µM (active) in assay [1]; 15.7 µM (active) in [2]; 10.9 µM (active) in assay [3]; 17.3 µM (active) in [4]; 15.1 µM (active) in assay [5].

With `CC(C)CCCCCCc1ccc(O)cc1`, the AC50 in [1] was 10.7 µM (active); in [2], 7.91 µM (active); in [6], 0.189 µM (active); in assay [8], 0.357 µM (active); in [9] it was 0.507 µM (active); in [10] it was 0.317 µM (active). The AC50 is 20.2 µM (active) and 21.5 µM (active) and 20.6 µM (active) in assay [3]; 81.2 µM (active) in assay [4]; 0.246 µM (active) in [11]; 15.9 µM (active) in [16]. Further, the result in [7], in assay [12], in assay [13], in assay [14] and in [15] was inactive.

For `CCCCC(CC)CN1C(=O)C2C3C=CC(C3)C2C1=O` (centres undefined), the AC50 in [1] was 81.6 µM (active); in assay [2], 56.8 µM (active); in [8] it was 0.306 µM (active); in assay [9] it was 2.7 µM (active); in assay [3], 70.2 µM (active); in [14] it was 15.5 µM (active). In addition, the AC50 in [16] was 27.7 µM (active). The result in [6], in [7], in assay [17], in assay [18], in assay [19] and in assay [15] was inactive.

In the case of `CC(C)(c1ccc(O)cc1)c1ccc(O)cc1`, the AC50 in assay [1] is 41.4 µM (active); in assay [2] it was 40.9 µM (active); in assay [6], 0.163 µM (active); in [7], 0.68 µM (active); in [8], 0.2 µM (active); in assay [10] it was 0.195 µM (active). For the same compound, the AC50 in [5] was 43.6 µM (active). For the same compound, the outcome in assay [4], in [12], in assay [13] and in [16] was inactive.

Regarding `CC(=O)[C@H]1CC[C@H]2[C@@H]3CCC4=CC(=O)CC[C@]4(C)[C@H]3CC[C@]12C`, the compound was called inactive in [1] and in [2].

Regarding `CCCCCCC(C)OC(=O)COc1nc(F)c(Cl)c(N)c1Cl` (centres undefined), the AC50 in [1] is 22.9 µM (active); in assay [2], 17.8 µM (active); in assay [3] it was 14.3 µM (active).

In the case of `CCC(C)OC(=O)N1CCCCC1CCO` (centres undefined), the compound was called inactive in assay [1], in [2] and in assay [3].

With `CCOC(=O)COc1cc(-n2ncc(C(F)(F)F)c(C)c2=O)c(F)cc1Cl`, the compound was called inactive in assay [1], in assay [2] and in assay [3].

Turning to `CCN(CC)C(=O)c1cccc(C)c1`, the call in [1] and in assay [2] was inactive.

Take `c1ccc(Nc2ccccc2)cc1`: the AC50 in assay [1] was 74.8 µM (active). In addition, the result in assay [2] and in assay [3] was inactive.

For `CCCCCOC(=O)COc1cc(N2C(=O)C3=C(CCCC3)C2=O)c(F)cc1Cl`, the AC50 was 78.1 µM (active) in assay [1] and 77.8 µM (active) in assay [2]. The call in assay [3] and in assay [4] was inactive.
